Results reported in PubChem BioAssay (EPA / NIEHS).
Inconclusive results are not listed. The source made the active and inactive calls. The calls were made as follows: active = hit-call score of the fitted dose curve at least 0.9, where 1 is the maximum; inconclusive = response in the unintended direction; inactive = score below 0.9.

Experiments:
[1] = target: human Matrix Metalloproteinase-9 (MMP9), MMP9 (gene 4318) (UniProt P14780); test: NVS_ENZ_hMMP9: NovaScreen (NVS) Enzymatic Assay for human Matrix Metalloproteinase-9 (MMP9) (AID 2283190);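 also: cell-free recombinant MMP9 protease activity read by fluorescent substrate signal; active means inhibition seen as loss of fluorescence signal versus DMSO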
Sequence of human Matrix Metalloproteinase-9 (MMP9), MMP9 (gene 4318) (P14780 whole entry, looked up): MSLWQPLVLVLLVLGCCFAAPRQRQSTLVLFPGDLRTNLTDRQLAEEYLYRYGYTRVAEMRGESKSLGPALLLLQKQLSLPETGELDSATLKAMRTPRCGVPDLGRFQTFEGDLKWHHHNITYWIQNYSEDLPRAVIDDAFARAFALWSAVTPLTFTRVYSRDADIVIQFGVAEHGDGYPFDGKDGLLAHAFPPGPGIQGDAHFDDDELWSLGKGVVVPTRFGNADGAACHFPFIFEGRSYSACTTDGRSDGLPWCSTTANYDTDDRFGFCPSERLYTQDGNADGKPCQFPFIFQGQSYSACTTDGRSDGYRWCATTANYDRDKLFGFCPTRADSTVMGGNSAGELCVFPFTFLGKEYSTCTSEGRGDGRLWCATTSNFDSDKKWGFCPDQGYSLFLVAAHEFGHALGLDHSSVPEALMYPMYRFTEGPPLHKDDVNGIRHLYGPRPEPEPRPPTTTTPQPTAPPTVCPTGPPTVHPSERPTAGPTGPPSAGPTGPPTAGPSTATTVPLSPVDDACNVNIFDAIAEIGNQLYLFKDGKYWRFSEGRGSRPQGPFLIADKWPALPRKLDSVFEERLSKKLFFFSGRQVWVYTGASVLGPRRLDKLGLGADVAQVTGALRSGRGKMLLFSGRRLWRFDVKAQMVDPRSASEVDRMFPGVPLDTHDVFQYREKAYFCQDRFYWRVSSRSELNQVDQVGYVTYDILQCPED
Method in brief: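 Cell-free fluorescence-intensity enzyme activity assay using extracted protein, read 1 h after dosing. Loss of signal versus DMSO baseline indicates inhibition; primary screen in duplicate at 25 uM, actives followed up in concentration series.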

[2] = target: human Phosphoinositide 3-kinase alpha (PI3Ka), PIK3CA (gene 5290) (UniProt P42336); test: NVS_ENZ_hPI3Ka: NovaScreen (NVS) Enzymatic Assay for human Phosphoinositide 3-kinase alpha (PI3Ka) (AID 2283196)
Sequence of human Phosphoinositide 3-kinase alpha (PI3Ka), PIK3CA (gene 5290) (P42336 whole entry, looked up): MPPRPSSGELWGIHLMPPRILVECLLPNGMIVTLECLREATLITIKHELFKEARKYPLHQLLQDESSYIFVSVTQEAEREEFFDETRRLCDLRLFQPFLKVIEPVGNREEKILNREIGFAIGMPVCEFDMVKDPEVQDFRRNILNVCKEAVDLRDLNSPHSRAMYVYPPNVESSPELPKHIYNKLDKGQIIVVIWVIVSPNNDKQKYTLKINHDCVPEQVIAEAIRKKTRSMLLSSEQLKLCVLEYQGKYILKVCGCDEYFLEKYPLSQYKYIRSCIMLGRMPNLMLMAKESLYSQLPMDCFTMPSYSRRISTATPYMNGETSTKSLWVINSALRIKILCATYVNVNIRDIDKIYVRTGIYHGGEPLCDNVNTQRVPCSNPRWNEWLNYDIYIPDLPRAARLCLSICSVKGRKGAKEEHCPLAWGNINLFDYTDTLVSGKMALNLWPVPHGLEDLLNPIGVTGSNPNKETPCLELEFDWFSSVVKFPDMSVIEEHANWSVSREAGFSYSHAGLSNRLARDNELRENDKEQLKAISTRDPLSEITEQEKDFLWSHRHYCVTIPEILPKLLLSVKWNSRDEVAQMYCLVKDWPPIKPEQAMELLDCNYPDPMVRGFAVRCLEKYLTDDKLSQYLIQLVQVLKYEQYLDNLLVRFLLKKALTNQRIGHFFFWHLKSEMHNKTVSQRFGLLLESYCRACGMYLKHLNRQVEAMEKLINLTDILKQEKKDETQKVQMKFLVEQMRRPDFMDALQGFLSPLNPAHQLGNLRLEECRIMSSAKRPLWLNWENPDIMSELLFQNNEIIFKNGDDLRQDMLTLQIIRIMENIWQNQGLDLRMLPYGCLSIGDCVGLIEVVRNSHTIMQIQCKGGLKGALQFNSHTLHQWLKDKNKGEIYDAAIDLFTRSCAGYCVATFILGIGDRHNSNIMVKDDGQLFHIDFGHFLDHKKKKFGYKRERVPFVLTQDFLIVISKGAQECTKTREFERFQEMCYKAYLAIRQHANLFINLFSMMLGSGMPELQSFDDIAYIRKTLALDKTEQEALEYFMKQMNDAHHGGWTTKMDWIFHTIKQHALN
Method in brief: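 Enzyme activity as fluorescence after mobility-shift separation of substrate and product, 1 h reaction, recombinant human PI3Kα; concentration-response to 50 uM max for chemicals passing a 25 uM duplicate screen.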

[3] = target: human Esterase Plasma (ES), BCHE (gene 590) (UniProt P06276); test: NVS_ENZ_hES: NovaScreen (NVS) Enzymatic Assay for human Esterase Plasma (ES) (AID 2283157)
Method in brief: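 Screening ran at 25 uM in duplicate, followed by singleton concentration series reaching 50 uM for actives. Human plasma protein, colorimetric detection, 0.25 h exposure, DMSO negative control.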

[4] = target: human Ephrin type-A Receptor 1 (EphA1), EPHA1 (gene 2041) (UniProt P21709); test: NVS_ENZ_hEphA1: NovaScreen (NVS) Enzymatic Assay for human Ephrin type-A Receptor 1 (EphA1) (AID 2283158);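 also: activity is signal loss versus DMSO meaning EphA1 kinase inhibition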
Sequence of human Ephrin type-A Receptor 1 (EphA1), EPHA1 (gene 2041) (P21709 whole entry, looked up): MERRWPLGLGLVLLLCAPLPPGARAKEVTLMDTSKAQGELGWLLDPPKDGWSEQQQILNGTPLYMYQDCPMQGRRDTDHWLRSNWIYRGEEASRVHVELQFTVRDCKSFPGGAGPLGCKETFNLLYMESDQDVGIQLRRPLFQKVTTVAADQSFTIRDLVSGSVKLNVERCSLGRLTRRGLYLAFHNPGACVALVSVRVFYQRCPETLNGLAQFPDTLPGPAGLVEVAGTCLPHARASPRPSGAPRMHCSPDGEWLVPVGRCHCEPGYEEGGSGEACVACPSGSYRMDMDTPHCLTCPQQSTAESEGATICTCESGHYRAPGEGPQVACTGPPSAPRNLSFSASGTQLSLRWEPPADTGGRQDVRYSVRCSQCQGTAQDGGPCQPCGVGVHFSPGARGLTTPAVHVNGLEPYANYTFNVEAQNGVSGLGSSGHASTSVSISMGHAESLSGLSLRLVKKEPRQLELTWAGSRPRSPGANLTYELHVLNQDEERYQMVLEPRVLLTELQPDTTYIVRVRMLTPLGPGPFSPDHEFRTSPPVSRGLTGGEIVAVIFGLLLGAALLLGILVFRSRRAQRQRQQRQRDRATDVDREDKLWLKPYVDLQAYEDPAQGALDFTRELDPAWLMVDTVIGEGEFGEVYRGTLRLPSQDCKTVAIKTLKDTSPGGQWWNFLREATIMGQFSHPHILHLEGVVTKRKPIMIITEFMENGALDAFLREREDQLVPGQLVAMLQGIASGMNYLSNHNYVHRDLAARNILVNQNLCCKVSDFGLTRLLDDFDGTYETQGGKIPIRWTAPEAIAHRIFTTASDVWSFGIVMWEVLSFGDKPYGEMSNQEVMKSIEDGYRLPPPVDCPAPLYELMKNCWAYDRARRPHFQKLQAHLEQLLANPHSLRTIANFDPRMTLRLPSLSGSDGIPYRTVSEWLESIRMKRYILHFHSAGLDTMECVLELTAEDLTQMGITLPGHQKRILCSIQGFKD
Method in brief: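 Cell-free kinase activity with recombinant protein, 1 hour after dosing; product separated by electrophoretic mobility shift, fluorescence read. Primary screen at 25 uM in duplicate; hits run as concentration-response up to 50 uM, relative to DMSO.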

[5] = target: human Beta-secretase (BACE), BACE1 (gene 23621) (UniProt P56817); test: NVS_ENZ_hBACE: NovaScreen (NVS) Enzymatic Assay for human Beta-secretase (BACE) (AID 2283140);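 also: hits are inhibitors that reduce fluorescent substrate signal versus DMSO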
Sequence of human Beta-secretase (BACE), BACE1 (gene 23621) (P56817 whole entry, looked up): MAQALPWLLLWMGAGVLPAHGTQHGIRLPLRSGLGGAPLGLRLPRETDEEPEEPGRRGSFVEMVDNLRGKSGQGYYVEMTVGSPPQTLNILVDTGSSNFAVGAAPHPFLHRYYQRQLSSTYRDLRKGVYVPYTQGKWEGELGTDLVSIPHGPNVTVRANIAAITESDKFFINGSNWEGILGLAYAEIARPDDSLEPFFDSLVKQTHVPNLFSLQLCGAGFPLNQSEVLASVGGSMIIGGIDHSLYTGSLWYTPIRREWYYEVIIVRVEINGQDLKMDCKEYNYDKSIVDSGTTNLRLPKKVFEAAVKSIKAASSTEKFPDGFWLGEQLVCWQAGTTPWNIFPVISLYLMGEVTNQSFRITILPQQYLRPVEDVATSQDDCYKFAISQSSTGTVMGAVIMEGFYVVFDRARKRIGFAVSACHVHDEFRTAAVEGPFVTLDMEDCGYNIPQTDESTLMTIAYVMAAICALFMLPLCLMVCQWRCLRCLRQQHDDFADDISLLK
Method in brief: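 Enzyme activity of SF9-produced BACE1 is measured cell-free by fluorescence, 1 hour post dosing, normalised to DMSO. Screening used 25 uM in duplicate, with concentration-response follow-up for actives.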

[6] = target: human Phosphodiesterase 10 (PDE10), PDE10A (gene 10846) (UniProt Q9Y233); test: NVS_ENZ_hPDE10: NovaScreen (NVS) Enzymatic Assay for human Phosphodiesterase 10 (PDE10) (AID 2283195)
Sequence of human Phosphodiesterase 10 (PDE10), PDE10A (gene 10846) (Q9Y233 whole entry, looked up): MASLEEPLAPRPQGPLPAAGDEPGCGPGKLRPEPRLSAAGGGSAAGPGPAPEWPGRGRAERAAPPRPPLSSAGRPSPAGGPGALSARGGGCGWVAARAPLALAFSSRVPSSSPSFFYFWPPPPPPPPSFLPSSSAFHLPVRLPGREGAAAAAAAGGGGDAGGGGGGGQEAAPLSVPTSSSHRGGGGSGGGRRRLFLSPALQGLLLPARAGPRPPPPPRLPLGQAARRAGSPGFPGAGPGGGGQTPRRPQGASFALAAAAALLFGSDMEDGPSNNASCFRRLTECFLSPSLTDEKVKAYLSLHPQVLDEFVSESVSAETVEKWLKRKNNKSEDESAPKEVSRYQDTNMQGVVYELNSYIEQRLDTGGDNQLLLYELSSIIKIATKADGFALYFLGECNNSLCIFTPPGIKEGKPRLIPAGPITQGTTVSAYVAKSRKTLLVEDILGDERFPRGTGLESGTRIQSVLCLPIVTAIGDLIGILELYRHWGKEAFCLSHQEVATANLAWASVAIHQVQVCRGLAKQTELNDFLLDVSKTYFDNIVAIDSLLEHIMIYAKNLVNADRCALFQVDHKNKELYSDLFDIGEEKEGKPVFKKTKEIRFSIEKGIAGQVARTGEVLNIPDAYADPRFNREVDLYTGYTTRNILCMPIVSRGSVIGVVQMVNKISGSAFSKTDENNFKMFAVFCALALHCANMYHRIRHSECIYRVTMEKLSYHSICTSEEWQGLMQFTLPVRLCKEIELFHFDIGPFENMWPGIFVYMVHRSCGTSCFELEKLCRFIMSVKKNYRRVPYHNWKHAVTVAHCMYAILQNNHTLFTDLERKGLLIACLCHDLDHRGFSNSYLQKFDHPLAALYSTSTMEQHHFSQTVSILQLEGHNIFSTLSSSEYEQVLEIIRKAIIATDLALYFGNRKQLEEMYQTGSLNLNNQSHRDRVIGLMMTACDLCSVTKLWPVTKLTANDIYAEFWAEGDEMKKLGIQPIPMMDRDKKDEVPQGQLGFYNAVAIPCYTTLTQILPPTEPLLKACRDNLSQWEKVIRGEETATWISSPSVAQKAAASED
Method in brief: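 Readout is fluorescence intensity following electrophoretic mobility-shift separation, 1 h after dosing of isolated PDE10A protein. Hits meeting a preset threshold at 25 uM went to concentration series (max 50 uM), analysed relative to DMSO.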

[7] = target: human Caspase 5 (CASP5), CASP5 (gene 838) (UniProt P51878); test: NVS_ENZ_hCASP5: NovaScreen (NVS) Enzymatic Assay for human Caspase 5 (CASP5) (AID 2283137)
Sequence of human Caspase 5 (CASP5), CASP5 (gene 838) (P51878 whole entry, looked up): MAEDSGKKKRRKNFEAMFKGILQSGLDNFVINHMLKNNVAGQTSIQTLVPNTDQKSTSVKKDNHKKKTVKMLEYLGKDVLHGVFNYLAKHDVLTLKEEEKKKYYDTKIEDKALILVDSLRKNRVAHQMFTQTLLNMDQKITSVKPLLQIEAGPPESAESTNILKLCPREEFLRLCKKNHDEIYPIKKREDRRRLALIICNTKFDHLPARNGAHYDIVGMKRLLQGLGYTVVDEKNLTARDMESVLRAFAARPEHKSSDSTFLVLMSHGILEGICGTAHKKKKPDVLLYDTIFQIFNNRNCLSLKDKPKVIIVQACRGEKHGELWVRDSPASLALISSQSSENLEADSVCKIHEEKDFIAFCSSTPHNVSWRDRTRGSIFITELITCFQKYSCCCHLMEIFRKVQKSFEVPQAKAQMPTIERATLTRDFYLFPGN
Method in brief: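 Caspase 5 enzyme activity, detected as fluorescence signal loss, is measured in a biochemical format using E. coli-expressed protein. Reading occurs 2 hours post-dosing. Screening runs at 25 uM, with confirmed actives titrated to 50 uM maximum.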

[8] = target: human Protein Tyrosine Phosphatase Non-receptor Type 6 (PTPN6), PTPN6 (gene 5777) (UniProt P29350); test: NVS_ENZ_hPTPN6: NovaScreen (NVS) Enzymatic Assay for human Protein Tyrosine Phosphatase Non-receptor Type 6 (PTPN6) (AID 2283210)
Method in brief: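 Recombinant human PTPN6 from SF9 cells, enzyme activity followed by fluorescence after mobility-shift separation of substrate and product at 1.33 h. Chemicals first tested at a single 25 uM in duplicate, then confirmed across concentration series; loss of signal relative to DMSO.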

[9] = target: human Dual Specificity Protein Phosphatase 3 (DUSP3), DUSP3 (gene 1845) (UniProt P51452); test: NVS_ENZ_hDUSP3: NovaScreen (NVS) Enzymatic Assay for human Dual Specificity Protein Phosphatase 3 (DUSP3) (AID 2283152);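 also: phosphatase activity of recombinant human DUSP3 on a fluorogenic substrate without cells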
Sequence of human Dual Specificity Protein Phosphatase 3 (DUSP3), DUSP3 (gene 1845) (P51452 whole entry, looked up): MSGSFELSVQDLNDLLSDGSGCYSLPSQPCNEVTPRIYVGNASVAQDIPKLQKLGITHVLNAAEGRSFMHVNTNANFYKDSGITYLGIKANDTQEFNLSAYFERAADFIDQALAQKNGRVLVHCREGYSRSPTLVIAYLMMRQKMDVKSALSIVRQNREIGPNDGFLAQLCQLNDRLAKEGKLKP
Method in brief: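 Cell-free fluorescence-intensity enzyme activity assay with recombinant protein and substrate; loss of signal fitted relative to DMSO baseline. Primary screen in duplicate at 25 uM, actives then run in concentration series; measured 0 h after dosing.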

[10] = target: human Vascular Endothelial Growth Factor Receptor 1 (VEGFR1), FLT1 (gene 2321) (UniProt P17948); test: NVS_ENZ_hVEGFR1: NovaScreen (NVS) Enzymatic Assay for human Vascular Endothelial Growth Factor Receptor 1 (VEGFR1) (AID 2283226)
Method in brief: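 Kinase activity of recombinant human VEGFR1 was read by fluorescence after electrophoretic separation of product from substrate, 1 h post-dosing; initial duplicate single-point testing at 25 uM, followed by concentration-series follow-up, with DMSO as baseline.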

CC1CCC(C(C)CS)CC1S (stereo not given)
AC50 [1]: 0.997 µM (active)

CC(=O)/C=C/C1=C(C)CCCC1(C)C
outcome [2]: inactive

CCn1c2ccccc2c2cc(N)ccc21
AC50 [3]: 27.1 µM (active) | AC50 [4]: 19.3 µM (active) | AC50 [2]: 9.32 µM (active)

N#Cc1ccccc1
outcome [5]: inactive | outcome [2]: inactive

Clc1ccc(Cl)c(Cl)c1Cl
AC50 [1]: 6.22 µM (active)

CC1(C)[C@H](C(=O)OCc2cccc(Oc3ccccc3)c2)[C@@H]1C=C(Cl)Cl
outcome [6]: inactive

CC(CCO)CCCC(C)(C)O (stereo not given)
outcome [4]: inactive

Nc1cc(N)cc(C(=O)O)c1
AC50 [7]: 19900 nM (active)

O=[N+]([O-])c1cc(C(F)(F)F)ccc1Cl
outcome [4]: inactive | AC50 [6]: 35 µM (active)

CC(C)[C@@H]1CC[C@@H](C)CC1=O
outcome [4]: inactive

CC(=O)OCCOC(C)=O
AC50 [1]: 14.9 µM (active)

Cc1ccc(Nc2ccc(O)c3c2C(=O)c2ccccc2C3=O)cc1
AC50 [5]: 6.25 µM (active) | AC50 [1]: 2.18 µM (active)

CCO[Si](CCCS)(OCC)OCC
outcome [4]: inactive | AC50 [1]: 1.65 µM (active) | AC50 [6]: 32.1 µM (active) | outcome [2]: inactive

CC1COc2ccccc2N1C(=O)C(Cl)Cl (stereo not given)
outcome [4]: inactive

Cc1c(Cl)c(=O)oc2cc(O)ccc12
AC50 [6]: 0.582 µM (active)

CCc1c(C)cc(N)c(CC)c1N
outcome [6]: inactive

CNC[C@H](O)c1cccc(O)c1
AC50 [1]: 10.6 µM (active)

COC(=O)OC
outcome [4]: inactive | outcome [6]: inactive | outcome [2]: inactive

C#C[C@]1(O)CC[C@H]2[C@@H]3CCC4=Cc5oncc5C[C@]4(C)[C@H]3CC[C@@]21C
outcome [4]: inactive | outcome [6]: inactive | outcome [2]: inactive

CC(=O)OCc1ccc2c(c1)OCO2
AC50 [4]: 8.23 µM (active) | outcome [6]: inactive

O=C(O)c1ccc([N+](=O)[O-])cc1
outcome [8]: inactive

CCCCC(CC)COCCC#N (stereo not given)
outcome [6]: inactive | outcome [2]: inactive

CCCCC/C=C/C=C/C=O
AC50 [7]: 627 nM (active) | AC50 [5]: 25 µM (active) | AC50 [9]: 9.31 µM (active) | outcome [4]: inactive | AC50 [1]: 25 µM (active) | outcome [6]: inactive | outcome [2]: inactive

CC(C)[C@H]1CC[C@@H](C)CC1=O
outcome [4]: inactive

CC1CCC2CC1C2(C)C (stereo not given)
AC50 [4]: 21.3 µM (active) | outcome [6]: inactive | AC50 [2]: 1.82 µM (active)

CCCCO
outcome [4]: inactive

Nc1cc([N+](=O)[O-])ccc1Cl
outcome [6]: inactive

OCC(CO)(CO)COCC(CO)(CO)CO
outcome [4]: inactive | AC50 [6]: 23.1 µM (active)

COC(=O)c1ccc(C)cc1
outcome [5]: inactive | outcome [2]: inactive

CC(C)Oc1ccccc1O
outcome [4]: inactive

CCCCCCCCC
AC50 [1]: 25 µM (active)

COc1cc2ncnc(Nc3cccc(Cl)c3)c2cc1OC
outcome [4]: inactive | AC50 [6]: 2.52 µM (active) | AC50 [10]: 1.27 µM (active)

OC1C(O)C(O)C(O)C(O)C1O (stereo not given)
outcome [4]: inactive | outcome [6]: inactive

Cc1ccc2ccccc2n1
outcome [4]: inactive | AC50 [6]: 9.74 µM (active)

S=C(S)NCCNC(=S)S
AC50 [9]: 0.161 µM (active)

CC1(C)[C@H]2CC[C@]1(C)[C@H](O)C2
outcome [4]: inactive

c1ccc2c(c1)c1cccc3ccc4cccc2c4c31
outcome [6]: inactive | outcome [10]: inactive

O=C1OC2(c3cc(Br)c(O)c(Br)c3Oc3c2cc(Br)c(O)c3Br)c2c(Cl)c(Cl)c(Cl)c(Cl)c21
AC50 [7]: 552 nM (active) | AC50 [9]: 6.67 µM (active) | outcome [3]: inactive | AC50 [2]: 1.86 µM (active)

CC(=O)O[C@]1(C(C)=O)CC[C@H]2[C@@H]3C[C@H](C)C4=CC(=O)CC[C@]4(C)[C@H]3CC[C@@]21C
outcome [1]: inactive

O=C=NC1CCC(CC2CCC(N=C=O)CC2)CC1 (stereo not given)
AC50 [5]: 8.32 µM (active) | AC50 [1]: 2.17 µM (active) | outcome [6]: inactive | outcome [2]: inactive
